Source: PubChem (Center for Chemical Genomics, University of Michigan)
Only a selection was taken, and hits are over-represented in it overall.
Dicer inh: inhibitors of human Dicer processing of pre-microRNA; Q9UPY3; cat-ELCCA pre-miR-21 Dicer processing, chemiluminescence; active compounds read high; z-score at 25 µM; actives 6% (n = 47,000); in the data active = z-score above about 3, passing the limit was not always enough;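 also: higher signal means more uncleaved substrate so more Dicer inhibition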
Hits are given with their value; 0 = inactive.

SMILES | Dicer inh
COc1cc2c(cc1OC)C1(C)N(CC2)C(C(=O)c2cccs2)=NN1c1ccccc1 (stereo not drawn) | 0
CN(C)NC(=S)Nc1cccc(Cl)c1Cl | 0
CN(C)c1ccccc1CN1CCCN(Cc2ccccc2N(C)C)C1c1ccncc1 | 0
COc1ccc(/C=N/c2c(-c3ccccc3)c(C(F)(F)F)nn2C)cc1 | 0
CC1=C(C(=O)OCCOC(C)C)C(c2ccc(F)cc2)C2=C(CC(c3cccs3)CC2=O)N1 (stereo not drawn) | 0
COc1ccc(N2C(=O)CC(Sc3nc(C)c4ccccc4n3)C2=O)cc1 (stereo not drawn) | 0
c1ccc2c(c1)CCCc1cc(NCCN3CCOCC3)nnc1-2 | 0
O=C(Nc1ccc(OCc2ccccc2)cc1)Nc1ccc(Oc2c(Cl)cccc2Cl)nc1 | 0
CC(=O)NNc1ncnc2cc(-c3ccc(C(C)(C)C)cc3)sc12 | 0
CC1(C)OC(=O)C(=NNc2cc(C(F)(F)F)cc(C(F)(F)F)c2)C(=O)O1 | 5.13
CCOC(=O)C1=C(C)NC2=C(C(=O)c3ccccc32)C1c1ccc(OC)cc1 (stereo not drawn) | 3.3
O=C(Nc1ccncc1)c1cc([N+](=O)[O-])ccc1Sc1ccc(Cl)cc1 | 0
O=C(OCc1nccn1Cc1ccc(Cl)cc1)c1ccccc1 | 0
Cc1nn2c3c(cnc2c1-c1ccc(F)cc1)C(=O)CC(c1ccc(F)cc1)C3 (stereo not drawn) | 0
CSc1ccc(C2Nc3ccccc3-c3cc(C)nn32)cc1 (stereo not drawn) | 4.8
COc1ccc(CN2CCN(Cc3ccc4c(c3)OCO4)CC2)c(OC)c1 | 0
Cc1cc2oc(-c3ccccc3C(=O)O)cc(=O)c2cc1C | 0
Cc1cc2n(n1)C(c1cccc(O)c1)Nc1ccccc1-2 (stereo not drawn) | 0
CN1Cc2c(N3CCOCC3)nc(SCc3ccccc3)c(C#N)c2CC1(C)C | 0
CC(=O)O[C@@H]1[C@@H](OC(C)=O)[C@@H]2OC[C@@H](O2)[C@H]1OC(C)=O | 0
CCc1ccc(CNCc2ccc3c(c2)OCO3)cc1 | 0
COc1cc(/C=N/N)cc(OC)c1OC | 0
CC(C)(C)c1ccc(/C(N)=N/OC(=O)Cc2cccs2)cc1 | 0
O=C(Cn1nc(C(F)(F)F)c2c1CCCC2)Nc1ccc(-n2cccc2)c(Cl)c1 | 0
CCN(CC)c1ccc(C2C(C#N)=C(C)NC3=C2C(=O)CC(c2ccccc2)C3)cc1 (stereo not drawn) | 0
SMILES | Dicer inh
CCOc1ccccc1C1C(C(=O)OCCOC)=C(C)NC2=C1C(=O)CC(c1ccccc1)C2 (stereo not drawn) | 0
COc1ccc(-c2c3c([nH]c(=S)c2C#N)CCCCC3)cc1 | 0
Clc1ccc(OCc2nnsc2Cl)c(Cl)c1 | 0
O=C1SC(Nc2ccccc2Br)C(=O)N1c1ccccc1 (stereo not drawn) | 0
S=c1[nH]nc(NCCc2ccc(Cl)cc2)s1 | 3.3
Fc1cc(F)cc(CSc2ccccc2NC(=S)NC2CC3C=CC2C3)c1 (stereo not drawn) | 0
CC(=O)OCc1c(OC(C)=O)ccc2c([N+](=O)[O-])c(C)n(-c3ccc(C)cc3)c12 | 0
CCc1c(C)nc(N2CCOCC2)[nH]c1=O | 0
O=C(O)COc1ccc2c(c1)oc(=O)c1ccccc12 | 0
Cc1nc(Br)sc1C(=O)O | 0
Cc1ccc2oc(=O)cc(CN3CCOCC3)c2c1 | 0
CCOC(=O)N1CCC(NC(=O)Nc2ccc3c(c2)CCO3)CC1 | 5
O=C(Nc1nnc(-c2ccc3c(c2)OCO3)s1)c1ccccc1Cl | 0
CCOc1ccc(/C=N/NC(=S)Nc2ccc(S(=O)(=O)N3CCCCC3)cc2)cc1 | 7.3
CN1C(=O)c2cccc3c(S(=O)(=O)Nc4ccc(C(=O)O)c(O)c4)ccc1c23 | 0
Cn1c(=O)c2c(nc(NCCCn3ccnc3)n2Cc2ccc(F)cc2)n(C)c1=O | 3.45
O=C1c2cc([N+](=O)[O-])ccc2-c2ccc([N+](=O)[O-])cc21 | 7.7
CC(C)S(=O)(=O)c1csc(C(N)=O)c1Cl | 0
Cc1nn2c3c(cnc2c1-c1ccc(Cl)cc1)C(=O)CC(c1cccs1)C3 (stereo not drawn) | 0
Brc1ccc(-c2csc(NN=C3Cc4ccccc4C3)n2)cc1 | 0
NC(=O)Cc1nc(-c2ccc(Br)cc2)cs1 | 3.2
Oc1ccc(Cl)cc1-c1csnn1 | 0
CC1CCN(c2oc(-c3cccs3)nc2S(=O)(=O)c2ccccc2)CC1 | 0
Cc1ccc([N+](=O)[O-])c(C(=O)N(CCc2ccccn2)c2ccccc2)c1 | 0
Cn1c(N2C(=O)CC(Cc3ccccc3)C2=O)nc2ccccc21 (stereo not drawn) | 0
SMILES | Dicer inh
CN1CC(=O)N/C1=N\C(=O)Nc1cccc(Cl)c1 | 0
CCCCCCSc1nnc2nc(C)cc(C)n12 | 0
Cc1cc(C)n(C(=O)CCC(=O)O)n1 | 0
CCc1ccc(-c2csc(Nc3ccc(S(N)(=O)=O)cc3)n2)cc1 | 0
Cn1cc(Br)c(NC(=O)/C=C\C(=O)O)n1 | 0
CC(=O)c1cc2cc(Cl)cc(Cl)c2oc1=O | 0
Cc1cc2n(n1)C(c1ccc(O)cc1O)Nc1c(C)cccc1-2 (stereo not drawn) | 0
CCOC(=O)c1ccc2c(c1)[C@@H]1C=CC[C@@H]1[C@H](c1ccc(C(=O)O)cc1)N2 | 0
CCOC(=O)C1=NOC2C(=O)N(c3ccc(Cl)cc3)C(=O)C12 (stereo not drawn) | 3.7
OCCNc1ncnc2c1oc1ccccc12 | 0
CCSCCOC(=O)C1=C(C)NC2=C(C(=O)CC(c3ccccc3)C2)C1c1ccc(F)cc1 (stereo not drawn) | 0
CSC1=NCN(C(C)(C)C)CN1 | 0
CC1(C)CC(=O)C=C(SCCS(=O)(=O)c2ccc(Cl)cc2)S1 | 0
CCOC(=O)c1c(C)n(C)c2cc(CN(C)C)c(O)c(S(=O)(=O)c3ccccc3)c12 | 3.8
Cc1ccc(C2Nc3ccccc3NC3=C2C(=O)CC(c2ccc4c(c2)OCO4)C3)s1 (stereo not drawn) | 5.42
CCC1CC(C)(C(=O)Nc2ccc(S(N)(=O)=O)cc2)OC1=O (stereo not drawn) | 0
Brc1cc2c(cc1Cn1c(-c3cncs3)nc3ccccc31)OCO2 | 4.3
CC(=O)c1ccc(NCN2C(=O)/C(=C\N(C)C)NC2=S)cc1 | 0
CCOC(=O)c1c(NC(=O)c2cc3ccccc3c(=O)o2)sc(C)c1C | 0
CSc1ccc(CN2CCN(S(=O)(=O)c3ccc4ccccc4c3)CC2)cc1 | 3.4
O=C(O)c1c[nH]c2c(-c3ccccc3)c(C(F)(F)F)sc2c1=O | 4.8
O=c1[nH]nc(SCCS(=O)(=O)c2ccc(F)cc2)n1-c1ccccc1 | 0
Cc1ccc(-c2nc(-c3ccncc3)no2)cc1Cl | 0
COCc1cc(=O)[nH]c(-c2ccc(Cl)cc2)n1 | 0
CN1C(=O)C2(/C(=C(/O)c3ccccc3)C(=O)C(=O)N2CCN2CCOCC2)c2ccccc21 (stereo not drawn) | 5.4
SMILES | Dicer inh
c1cnc(Nc2nc(-c3cccnc3)cs2)nc1 | 0
CN(C)/C=C/C(=O)/C=C/c1ccc(Cl)cc1Cl | 0
FC(F)(F)c1ccc(Oc2ccc(-c3nc(-c4ccc5c(c4)OCCO5)cs3)cc2)nc1 | 0
COc1nccc(C(F)(F)F)c1C(=O)Nc1ccc(Cl)cc1Cl | 0
Cc1ccc(-c2ccnc3[nH]n(-c4nc(C)cc(C)n4)c(=O)c23)cc1 | 0
Cn1c(=O)n(C)c2cc(S(=O)(=O)Nc3cccc(C(=O)O)c3)ccc21 | 0
Cc1cc2nc(NC3=NCN(Cc4ccc5c(c4)OCO5)CN3)nc(C)c2cc1C | 3.2
COc1cc(C)nc(SCC(N)=O)n1 | 0
COc1cc(C2C(C(=O)OC3CCCC3)=C(C)NC3=C2C(=O)CCC3)cc(Cl)c1O (stereo not drawn) | 0
Clc1cc(NCc2ccc3c(c2)OCO3)ccc1N1CCOCC1 | 6.9
CC1(O)CC(c2ccccc2)SC(c2ccccc2)C1 (stereo not drawn) | 0
O=C(Oc1ccc2oc(=O)sc2c1)c1ccc(Br)cc1 | 0
CNC(=S)N1CCN(c2ncc(C(F)(F)F)cc2Cl)CC1 | 0
